Consider 86 compounds from article PMC4336329 (PLoS ONE, 2015).

The campaign covered roughly 310,000 compounds. About 14,000 (4.5%) showed an effect of 50% or more. The effect is printed as a negative number. The full list was thinned out, with strong results kept by preference.
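Also: peak tail current of the secondary pulse compared with the same well before compound.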

Sequence of human ether-à-go-go-related gene (hERG) potassium channel (Q12809 whole entry, looked up): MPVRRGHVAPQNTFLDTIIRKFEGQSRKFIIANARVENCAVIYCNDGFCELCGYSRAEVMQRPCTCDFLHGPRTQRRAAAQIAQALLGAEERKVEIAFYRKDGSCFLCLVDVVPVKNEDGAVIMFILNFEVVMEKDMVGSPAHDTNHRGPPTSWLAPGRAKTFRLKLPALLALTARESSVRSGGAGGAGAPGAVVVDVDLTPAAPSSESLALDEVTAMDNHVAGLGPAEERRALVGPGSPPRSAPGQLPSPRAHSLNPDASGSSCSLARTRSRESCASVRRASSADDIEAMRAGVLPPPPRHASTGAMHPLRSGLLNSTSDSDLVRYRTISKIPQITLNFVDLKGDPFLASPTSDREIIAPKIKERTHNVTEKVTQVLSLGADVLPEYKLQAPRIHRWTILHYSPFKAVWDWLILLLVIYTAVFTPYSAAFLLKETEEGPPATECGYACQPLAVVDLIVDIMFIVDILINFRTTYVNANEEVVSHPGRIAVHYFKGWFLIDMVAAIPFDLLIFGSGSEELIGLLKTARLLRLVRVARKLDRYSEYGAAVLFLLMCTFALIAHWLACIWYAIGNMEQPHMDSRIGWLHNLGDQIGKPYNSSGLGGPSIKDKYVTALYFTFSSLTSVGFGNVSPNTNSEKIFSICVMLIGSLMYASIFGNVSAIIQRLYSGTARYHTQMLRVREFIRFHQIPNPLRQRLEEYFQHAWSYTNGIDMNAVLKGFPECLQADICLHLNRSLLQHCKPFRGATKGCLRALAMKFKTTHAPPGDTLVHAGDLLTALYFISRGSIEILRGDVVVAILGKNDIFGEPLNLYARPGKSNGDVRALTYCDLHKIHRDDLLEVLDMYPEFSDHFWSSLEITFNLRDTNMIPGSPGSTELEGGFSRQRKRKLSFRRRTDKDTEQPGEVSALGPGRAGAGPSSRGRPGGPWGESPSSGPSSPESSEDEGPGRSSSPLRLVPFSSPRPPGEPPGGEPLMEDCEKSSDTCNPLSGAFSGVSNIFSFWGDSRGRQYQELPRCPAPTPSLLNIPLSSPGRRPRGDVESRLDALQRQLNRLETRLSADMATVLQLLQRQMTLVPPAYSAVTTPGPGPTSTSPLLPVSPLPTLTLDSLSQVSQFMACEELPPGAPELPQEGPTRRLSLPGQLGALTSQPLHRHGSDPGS

The assay has as its target human ether-à-go-go-related gene (hERG) potassium channel (human, UniProt Q12809). Put plainly: primary screen, population patch clamp on CHO cells stably expressing hERG; higher = less effect of the substance.
On to `Cc1ccc(NC(=O)/C(=C\c2cccnc2)NC(=O)c2ccco2)cc1`, for which the “hERG current change (%, negative = inhibition) at 10uM” value turned out to be -28.5%. For `CS/C(=N/S(=O)(=O)c1ccc(C)cc1)c1ccccc1` the value was -3.56%. Consider `CC(C)(C)C(=O)N1CCC(O)(CS(=O)(=O)c2ccc(Cl)c(Cl)c2)CC1`, for which the “hERG current change (%, negative = inhibition) at 10uM” value was -5.3%. With `Fc1ccc(NC(=S)NC2CCN(Cc3ccccc3)CC2)cc1`, the “hERG current change (%, negative = inhibition) at 10uM” value is -30%. Next, `CC(=O)Nc1ccc(S(=O)(=O)Nc2cc3c(cc2C(C)=O)OCO3)cc1`: 20.7%. Consider `COc1ccc2cc(C(=O)C3CCCN(C(=O)Cc4c(C)noc4C)C3)ccc2c1` (centres unmarked), for which the “hERG current change (%, negative = inhibition) at 10uM” value was -68.5%. As to `CN(CC1CCCN(CCc2cccc(C(F)(F)F)c2)C1)C(=O)c1ccc2nc[nH]c2c1` (centres unmarked), the “hERG current change (%, negative = inhibition) at 10uM” value was -33.1%. For the compound `CCn1c(NCc2ccc(OC)cc2)nc2ccccc21`, the “hERG current change (%, negative = inhibition) at 10uM” value is -21.7%.

Turning to `Cl.N=c1n(CCCOc2ccc(Br)cc2)c2ccccc2n1CC(N)=O`, the “hERG current change (%, negative = inhibition) at 10uM” value is reported as -44.7%. With `Cl.OC(COCc1ccccc1)CN1CCCC1` (centres unmarked), the “hERG current change (%, negative = inhibition) at 10uM” value is -6.03%. Take `CCc1ccc2c(CN(C)Cc3ccccc3OC)cc(=O)oc2c1.O=C(O)C(=O)O`: the “hERG current change (%, negative = inhibition) at 10uM” value is listed as -21.3%.

For the compound `CCN(CC)C1CCN(C(=O)c2cc(COc3ccc(F)cc3Cl)on2)C1` (centres unmarked), the “hERG current change (%, negative = inhibition) at 10uM” value is -70%. With `CCOc1ccc(N2C(=O)CC(NCCc3ccncc3)C2=O)cc1` (centres unmarked), the “hERG current change (%, negative = inhibition) at 10uM” value is reported as -5.67%. For the compound `CCCNC(=O)C1(CC2CC(c3ccccc3)=NO2)CCN(C(=O)Cc2ccc(F)cc2)CC1` (centres unmarked), the “hERG current change (%, negative = inhibition) at 10uM” value was -64.6%. Turning to `Nc1cc(=O)[nH]c(N)n1`, the “hERG current change (%, negative = inhibition) at 10uM” value is listed as 15.9%. Take `CCN(CC(=O)NCc1cccs1)C(=O)c1ccc(S(=O)(=O)Nc2ccccc2)cc1`: the “hERG current change (%, negative = inhibition) at 10uM” value worked out at -15.6%. For `CC(C)(C)c1cc(CN2CCC(O)CC2)cc(C(C)(C)C)c1O`, the “hERG current change (%, negative = inhibition) at 10uM” value is listed as -70.1%. As for `COc1ccc(-c2nc3n(n2)C(c2cccnc2)C(C(N)=O)=C(C)N3)cc1` (centres unmarked), the “hERG current change (%, negative = inhibition) at 10uM” value is -17.3%.

On to `CCOC(=O)c1[nH]ncc1CN1CCC(Cc2cccc(OC)c2)(C(=O)OCC)CC1`, for which the “hERG current change (%, negative = inhibition) at 10uM” value was -37.6%.

Consider `CCOC(=O)c1[nH]cnc1C(=O)O`, for which the “hERG current change (%, negative = inhibition) at 10uM” value is reported as -2.12%. For `N#Cc1ccc(OCC(=O)OCC(=O)Nc2ccc(N3CCOCC3)cc2)cc1` the value was -15.3%; for `CC(C)c1cccc(C(C)C)c1OC(=O)[C@H]1OC(C(C)(C)C)=C[C@@H]1c1ccccc1`, -6.97%. For `CCOc1ccc(CN2CCNC(=O)C2CC(=O)O)cc1` (centres unmarked), the “hERG current change (%, negative = inhibition) at 10uM” value is reported as 11.1%.

As to `Cc1c(Cl)cccc1NC(=O)NN1CCN(C)CC1`, the “hERG current change (%, negative = inhibition) at 10uM” value is on record as -0.937%. Turning to `CC(C(=O)Nc1ccc(C#N)cc1)N(C)CC(=O)Nc1cccc(F)c1` (centres unmarked), the “hERG current change (%, negative = inhibition) at 10uM” value is listed as -64.7%. For `CCOC(=O)N1CCN(C(=O)C2CCCN(Cc3nc(-c4ccc(Cl)cc4)oc3C)C2)CC1` (centres unmarked), the “hERG current change (%, negative = inhibition) at 10uM” value was -70.9%.

For the compound `CC1CCN(S(=O)(=O)c2ccc3c(c2)NC(=O)CS3)CC1`, the “hERG current change (%, negative = inhibition) at 10uM” value is recorded as -52.2%.

In the case of `COc1cc2nc(SCC(=O)NCCc3ccccc3)n(Cc3ccco3)c(=O)c2cc1OC`, the “hERG current change (%, negative = inhibition) at 10uM” value stood at -43.3%. On to `CCOc1ccccc1N(CC(=O)NC(C)(C)C)C(=O)CCC(=O)Nc1nccs1`, for which the “hERG current change (%, negative = inhibition) at 10uM” value came out at -4.92%. Next, `Cc1ccc(NC(=O)C2(C)Cc3ccccc3C(=O)O2)cc1` (centres unmarked): -5.03%; `Cc1cccc(NC(=S)N(CCN(C)C)Cc2cccs2)c1`: -25.8%; `Cc1cccn2c(=O)c3cc(C(=O)NCC(C)C)sc3nc12`: -3.21%. Next, `O=C(NCc1nnc(SCC(=O)N2CCCC2)o1)c1ccco1`: -7.2%; `CC(=O)c1ccc(N(C(=O)c2csnn2)C(C(=O)NC2CCCC2)c2ccccc2)cc1` (centres unmarked): -54.9%; `CCc1ccccc1Nc1cc(C(=O)NCc2ccccn2)c2ccccc2n1`: -57.8%.

Take `Cc1cc(S(=O)(=O)Nc2ccc(C(=O)NCCCN3CCCC3=O)cc2)ccc1F`: the “hERG current change (%, negative = inhibition) at 10uM” value is given as 8.37%. For `CCC(C)(C)NC(=O)CN(C(=O)CNS(=O)(=O)c1ccccc1)c1ccc2c(c1)OCCO2` the value was 6.92%.

In the case of `Cc1ccc(C)c(NS(=O)(=O)c2cc(C(=O)NCc3ccco3)ccc2C)c1`, the “hERG current change (%, negative = inhibition) at 10uM” value is -52.3%. As to `O=C(NCC1CCCO1)c1ccc[nH]1` (centres unmarked), the “hERG current change (%, negative = inhibition) at 10uM” value is given as 12.3%. Next, `CN(C)CCCNc1c2ccccc2nc2ccccc12`: -28.8%; `CCOC(=O)c1cn(Cc2ccc(C)cc2)c2cc(F)ccc2c1=O`: -10.9%; `COC(=O)c1ccccc1C(=O)N1CCCC(CCC(=O)NCc2ccc(F)c(F)c2)C1` (centres unmarked): -10.1%. Turning to `COCCNC(=O)CN1C2CCC1CC(O)(c1cccnc1)C2` (centres unmarked), the “hERG current change (%, negative = inhibition) at 10uM” value is recorded as 0.682%. As to `N#CC(C#N)=C1C=CC=CN1/C(=C\c1ccccc1Cl)C(=O)c1ccccc1`, the “hERG current change (%, negative = inhibition) at 10uM” value is recorded as 8.73%. For `CCn1c(-c2cc(-c3ccc(C)cc3)nc3ccccc23)n[nH]c1=S` the value was 11.4%. With `COc1ccc(N2CCN(Cc3nc(-c4ccccc4)no3)CC2)cc1`, the “hERG current change (%, negative = inhibition) at 10uM” value turned out to be 8.23%.

In the case of `COc1ccc(NC(=O)NCCCN2CCN(c3ccccc3F)CC2)cc1`, the “hERG current change (%, negative = inhibition) at 10uM” value is on record as -63.6%. For `COc1ccc(C(=O)N/C(=C\c2ccco2)C(=O)NCCN2CCOCC2)cc1` the value was 8.33%. Next, `C1CCc2nc3c(nc2C1)CCCC3`: -10.7%. In the case of `CCN(Cc1cccc(OC)c1)CC1CCCN(CCc2cccc(OC)c2)C1` (centres unmarked), the “hERG current change (%, negative = inhibition) at 10uM” value is -47.3%. For `Cn1c(C2=C(O)CN(c3ccccc3)C2=N)nc2ccccc21` the value was -13.2%. Turning to `O=C(O)[C@@H](O)c1ccccc1`, the “hERG current change (%, negative = inhibition) at 10uM” value was 6.63%. For the compound `COc1ccc(NC(=O)c2cc([N+](=O)[O-])ccc2O)cc1`, the “hERG current change (%, negative = inhibition) at 10uM” value is -57.6%. For `CCCCCCOc1ccc(N2C(=O)CC(N3CCN(CCN=CC4C(=O)CC(C)(C)CC4=O)CC3)C2=O)cc1` (centres unmarked) the value was -32.5%; for `Cc1ccccc1Cn1cc(/C=N/n2cnnc2)c2ccccc21`, 14.8%; for `CN1CCN(c2nc3c(c(=O)[nH]c(=O)n3C)n2Cc2ccc(Cl)cc2)CC1`, -15.5%. For `COc1ccc(O)c(CN2CCCC(N3CCN(c4ccccc4OC)CC3)C2)c1` (centres unmarked), the “hERG current change (%, negative = inhibition) at 10uM” value was found to be -11%.

On to `O=C(O)c1ccc(N2CCN(Cc3ccc4c(c3)OCO4)CC2)c([N+](=O)[O-])c1`, for which the “hERG current change (%, negative = inhibition) at 10uM” value was 17.3%. In the case of `CCOC(=O)c1c(-c2ccccc2)csc1NC(=O)CSc1ccccc1`, the “hERG current change (%, negative = inhibition) at 10uM” value was determined as -4.13%.

Consider `COC(=O)CCC(=O)NNC(=O)c1cccc(Cl)c1`, for which the “hERG current change (%, negative = inhibition) at 10uM” value is recorded as 16.4%. On to `CCN(CC)C(=O)C(=O)N/N=C/c1cccc(Br)c1`, for which the “hERG current change (%, negative = inhibition) at 10uM” value is recorded as -8.07%. For the compound `O=c1c2[nH]c3ccccc3c2ncn1CCN1CCNCC1`, the “hERG current change (%, negative = inhibition) at 10uM” value is 4.97%. For `Cc1ccc(Cn2nnc3c(=O)[nH]c(C4CCCN(C(=O)Nc5ccc(F)cc5)C4)nc32)cc1` (centres unmarked), the “hERG current change (%, negative = inhibition) at 10uM” value is reported as -5.1%. Take `O=C1N=C(c2ccccc2)S/C1=C\c1cccs1`: the “hERG current change (%, negative = inhibition) at 10uM” value is on record as 5.19%. For `COC(=O)Cn1cnc2sc(C)c(S(=O)(=O)N3CCN(c4ccccc4OC)CC3)c2c1=O` the value was -5.55%; for `COc1ccc(NS(=O)(=O)c2cnc[nH]2)cc1`, 17.4%; for `CCc1ccccc1SCc1noc(C(=O)NCC2CCCO2)c1C(=O)O` (centres unmarked), 2.36%.

For `Cn1c(=O)n(C)c2cc([N+](=O)[O-])c(N3CCN(C(=O)c4ccccc4Cl)CC3)cc21`, the “hERG current change (%, negative = inhibition) at 10uM” value is listed as -34.4%.

In the case of `C=CCn1cc(C(=O)NCc2cccnc2)c(=O)c2cc(S(=O)(=O)N(CC)CC)ccc21`, the “hERG current change (%, negative = inhibition) at 10uM” value is reported as -74.4%. As for `O=C(Nc1nc2ccccc2s1)C1CC(=O)N(c2ccccc2)C1` (centres unmarked), the “hERG current change (%, negative = inhibition) at 10uM” value came out at -11.2%.

Take `Cc1noc(NS(=O)(=O)c2ccc(NC(=O)C34CCC(CC3)C4)cc2)c1C`: the “hERG current change (%, negative = inhibition) at 10uM” value was -9.55%. Turning to `Cc1sc2ncnc(N3CCC(C(=O)N(C)CC(=O)Nc4ccccc4Br)CC3)c2c1C`, the “hERG current change (%, negative = inhibition) at 10uM” value is -65.8%.

Consider `CN1CCc2c(sc(NC(=O)C3CCN(S(=O)(=O)c4cccs4)CC3)c2C(N)=O)C1.Cl`, for which the “hERG current change (%, negative = inhibition) at 10uM” value was found to be -30.8%.

For `CCc1nn(-c2cc(Oc3cccc4ccccc34)nc(-c3ccccc3)n2)c(N)c1C#N`, the “hERG current change (%, negative = inhibition) at 10uM” value is 23.3%.

With `N#C/C(=C\c1c(N2CCN(Cc3ccccc3)CC2)nc2ccccn2c1=O)S(=O)(=O)c1ccccc1`, the “hERG current change (%, negative = inhibition) at 10uM” value was found to be 0.944%. Next, `O=C(CCn1c(=O)c2ccccc2n(Cc2cc(=O)n3ccccc3n2)c1=O)NCc1ccco1`: -4.21%; `Cc1cc(C)cc(NC(=O)COC(=O)Cn2cnc3c2c(=O)n(C)c(=O)n3C)c1`: -41.1%. Next, `Cl.OC(COCc1ccc(Cl)cc1)CN1CCc2ccccc2C1` (centres unmarked): -70.4%; `O=C(COc1ccccc1)Nc1c(C(=O)N2CCC(N3CCCCC3)CC2)oc2ccccc12`: -69%.

On to `O=C(COc1ccc(Cl)cc1)N(Cc1cccs1)C1CCS(=O)(=O)C1` (centres unmarked), for which the “hERG current change (%, negative = inhibition) at 10uM” value is recorded as -48.1%. As for `Cc1ccnn1CC(=O)N/N=C/c1ccc2c(c1)OCO2`, the “hERG current change (%, negative = inhibition) at 10uM” value worked out at -7.72%. For `Cc1ccc(C(=O)NC(=S)NNS(=O)(=O)c2ccc(C)cc2)cc1` the value was 3.32%; for `CCOC(=O)N1CCC2(CC1)C(C#N)=C(N)OC1=C2C(=O)CCC1`, -0.515%. Next, `S=c1[nH]c2cnccc2n1Cc1ccccc1`: 12.4%. Next, `C=CCn1c(CCNC(=O)c2cccs2)nnc1SCC(=O)c1ccc(Cl)cc1`: -38.5%. In the case of `CC(C)CNC(=O)C(=O)NCC(c1ccc2c(c1)OCO2)N1CCOCC1` (centres unmarked), the “hERG current change (%, negative = inhibition) at 10uM” value is 6.81%.
